Experimental data from PubChem BioAssay AID602440 (Sanford-Burnham Center for Chemical Genomics, 2012).
Among all 360,000 compounds or so, about 2,300 (0.64%) were called active. The entries come from a sample that favours actives as a whole. A number with no mark means an inactive call. Cut-off read from the data, not from the text of the source: active = inhibition mostly above about 40% (no sharp cut-off); inactive = mostly below about 27%.

molecular target: Sentrin-specific protease 8 (Homo sapiens) (UniProt Q96LD8); experiment: human SENP8 protease inhibitors, primary screen, biochemical, fluorescence, Nedd8 protein substrate, uHTS (AID 602440); conditions: recombinant SENP8, Nedd8 substrate fluorescence; at 20 µM; stronger effect = higher value
Sequence (Q96LD8 whole entry, looked up): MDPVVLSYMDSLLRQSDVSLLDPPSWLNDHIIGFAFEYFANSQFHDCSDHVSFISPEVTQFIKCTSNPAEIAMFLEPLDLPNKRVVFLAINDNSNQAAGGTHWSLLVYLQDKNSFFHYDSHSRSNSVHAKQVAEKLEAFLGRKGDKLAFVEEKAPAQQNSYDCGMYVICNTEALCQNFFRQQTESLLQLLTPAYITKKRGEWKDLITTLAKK

Structure (SMILES) | inhibition
CCn1c(O)c(N=NC2=NC(=O)CS2)c2cc(C)ccc21 | 46.9% (active)
CCOc1c(Br)cc(/C=C2\C(=O)N(CCC#N)N=C2C)cc1OC | 50.8% (active)
O=C(NC1CC1)C1=C[C@H](c2coc3ccccc3c2=O)C[C@H](OCCCCO)O1 | -5%
COc1ccc(NC(=O)CSc2nncc(=O)n2N)cc1OC | 8%
Cc1cccc(N2CC(C(=O)Nc3ccccc3N3CCCC3)CC2=O)c1C (configuration not stated) | 14.3%
COc1cc(NC(=O)c2cc([N+](=O)[O-])ccc2Br)ccc1NC(=O)c1ccco1 | 32.3%
COC(=O)C1=C(C)NC(=S)NC1c1ccc(OCC(=O)N2CC(C)OC(C)C2)c(OC)c1 (configuration not stated) | 3.3%
CCCCN1CC(N2CCN(Cc3cccc(C)c3)CC2)CS1(=O)=O (configuration not stated) | 12.1%
COc1ccccc1C(=O)NC(=S)Nc1ccc(N2CCOCC2)cc1 | 14.8%
C/C(=N\Nc1ccccc1)c1cccs1 | -20.5%
O=C(CN(C(=O)c1csnn1)c1cccc(F)c1)NCc1ccc(F)cc1 | 8.3%
O=C(NCCCc1ccccc1)C1CCC(CNc2c(N3CCCCC3)c(=O)c2=O)CC1 (configuration not stated) | 23.4%
COc1ccc(OC)c(NC(=O)c2ccc3c(c2)CCN3S(C)(=O)=O)c1 | 3%
COc1cc(N2CCCC2)c(OC)cc1/C=C(/C#N)c1cccc(Br)c1 | 75.3% (active)
O=P(O)(CP(=O)(c1ccccc1)c1ccccc1)c1ccccc1 | 10.2%
Cc1ccc2[nH]cc(CCCN3C(=O)c4ccccc4C3=O)c2c1 | 8.9%
Oc1ccc(C2Nc3cccc4cccc(c34)N2)cc1 | 63.3% (active)
COCCNC(=O)NC(=O)COC(=O)C1(c2ccc(Cl)cc2)CC1 | 6.8%
CCOC(=O)C(CC)Sc1ncnc2c1nnn2-c1ccc(F)cc1 (configuration not stated) | 40.3% (active)
CCn1cc(C(=O)N2CC(C)CC(C)C2)c(=O)c2cc(S(=O)(=O)N3CCCC3)ccc21 (configuration not stated) | 11.3%
O=C(c1ccccc1F)N(Cc1ccccc1)Cc1ccccc1 | 7.7%
Cc1ccc(C(=O)N2CC(=O)Nc3ccc(F)cc3C2c2ccc(F)cc2)cc1 (configuration not stated) | 4.1%
COc1ccc(CN2CN(C(C)C)CSC2=S)cc1 | 6.1%
Cc1cc(C)nc(N2C(=O)CC(Cc3ccccc3)C2=O)n1 (configuration not stated) | 2.8%
CC(C)N(C(=O)[C@H]1C[C@H](CC(=O)NC(C)(C)C)C(=O)N2CCc3c([nH]c4ccc(Cl)cc34)[C@]12C)C(C)C | 19%

Structure (SMILES) | inhibition
Cc1cc(C)cc(OCC(=O)Nc2ccc(N3CCOCC3)cc2N2CCOCC2)c1 | 17.3%
COc1ccc(NC(=O)CN(C)C(=O)c2ccc(NC3CC3)c([N+](=O)[O-])c2)cc1 | 33.7%
Cn1c2c(c(=O)n(C)c1=O)C(c1cccc([N+](=O)[O-])c1)Nc1ccccc1O2 (configuration not stated) | 22.9%
CC(C)N(C(=O)Cn1cc(S(=O)(=O)CC(=O)N2CCOCC2)c2ccccc21)C(C)C | 5.7%
COc1cc(NC(=O)COC(=O)c2ccc([N+](=O)[O-])s2)cc(OC)c1OC | 26.8%
COc1ccccc1C1SCCN1C(=O)c1ccc([N+](=O)[O-])cc1 (configuration not stated) | 8.4%
Cc1[nH][nH]c(=O)c1C(c1ccc(-c2ccc(Cl)cc2)o1)c1c(C)[nH][nH]c1=O | 63.5% (active)
COc1ccc(S(=O)(=O)N/N=C\c2ccc(OC)c(COc3ccc(C)cc3[N+](=O)[O-])c2)cc1 | 10.6%
Cc1cc2c(cc1C)N(C(=O)CN1C(=O)c3ccccc3C1=O)C(C)(C)c1ssc(=S)c1-2 | 41.6% (active)
Cc1ccc(NC(=S)N(CCN(C)C)Cc2cccs2)cc1C | 19.3%
COc1ccc(-c2nnco2)cc1OC | 41.5% (active)
COC(=O)N(C)C[C@@H]1OCc2cnnn2CCCC(=O)N([C@@H](C)CO)C[C@@H]1C | 18.6%
Cc1cccc(S(=O)(=O)N(C)C[C@H]2OCc3cnnn3CCCC(=O)N([C@@H](C)CO)C[C@H]2C)c1 | 14.1%
O=C(c1cccc(F)c1)N1CCC(O)(c2cccnc2)CC1 | 18.5%
CCOCCCn1c(NN)nc2ccccc2c1=O | 34% (active)
COc1cc(C(=S)N2CCOCC2)cc(OC)c1OC(=O)c1ccc([N+](=O)[O-])cc1[N+](=O)[O-] | 11.9%
COc1cc(CN2CCCN(C)CC2)c([N+](=O)[O-])cc1OC | 11.8%
CCc1ccc(-c2nnn(Cc3nn[nH]n3)n2)cc1 | 41.5% (active)
CCOC(=O)c1ccc(COC(=O)CCc2nc(-c3ccccc3)c(-c3ccccc3)o2)cc1 | -13.2%
Cn1c2ccc(F)cc2c2nnc(NN)nc21 | 49.2% (active)
Cc1ccc(C2=Nc3c(ccc4ccccc34)C(c3ccncc3)=NN2)cc1 | -6.5%
CCC(C)CN1CCC(CO)(Cc2ccccc2Cl)CC1 (configuration not stated) | 1.5%
CCOC(=O)c1ccc2c(c1)nc(C)n2CC | 17.4%
OCc1n[nH]c(CO)n1 | 6.5%
C/C=N/NC(=O)CCCC(=O)N/N=C/C | 6.6%

Structure (SMILES) | inhibition
CCOC(=O)C/C(C)=N\Nc1ccc([N+](=O)[O-])cc1[N+](=O)[O-] | 23.3%
COc1ccc2[nH]c3c(c2c1)CCN1C(=O)C(CC(=O)NCCc2ccccn2)C[C@H](C(=O)N2CCOCC2)[C@@]31C (some centres not stated) | -3.3%
Cc1oc2c(c1C(=O)N1CCOCC1)C(=O)c1ccccc1C2=O | 61.3% (active)
Cc1cccc(OCC(=O)NC(=S)Nc2ccccc2N2CCOCC2)c1 | 43.3% (active)
Cc1ccc(F)cc1NC(=O)c1cccc(N(C)C)c1 | -82.7%
N#CC1(C#N)C(C(=O)C23CC4CC(CC(C4)C2)C3)C12CCOCC2 (configuration not stated) | 2.5%
O=C(Cc1ccccc1)NC(=S)Nc1ccc(N2CCCCC2)cc1 | 42.1% (active)
Cc1cc(NS(=O)(=O)c2ccccc2)no1 | 11.5%
CCN1CCC(O)(/C=C/c2ccc(C)cc2)C(C(=O)/C=C/c2ccc(C)cc2)C1 (configuration not stated) | 16.7%
CC(=O)NS(=O)(=O)c1ccccc1 | 0.5%
Oc1c(CN2CCOCC2)ccc(CN2CCOCC2)c1O | 79% (active)
Cc1[nH]n(C)c(=O)c1N=Nc1ccc(S(C)(=O)=O)cc1 | 28.1%
Cc1ccc(CN2CCCOCCS2(=O)=O)cc1 | 13.5%
COc1ccc(C(=O)N(CCN2CCOCC2)CC(=O)NC2CCCC2)cc1OC | -1.7%
Cc1ccc(N(C(=O)c2ccc(S(=O)(=O)N(C)C)cc2)C2C=CS(=O)(=O)C2)cc1 (configuration not stated) | 9.3%
CCN(C(=O)CSc1ncnc2sccc12)c1c(N)n(Cc2ccccc2)c(=O)[nH]c1=O | -25%
CCCCn1c(N)c(N(CC(C)C)C(=O)c2ccc(-n3c(C)ccc3C)cc2)c(=O)[nH]c1=O | 1.8%
COc1cccc(N2C(=O)CC(N3CCc4ccccc4C3)C2=O)c1 (configuration not stated) | 11.5%
COC(=O)c1ccccc1NC(=O)c1cncc(Br)c1 | 3.1%
O=[N+]([O-])c1c(NCCO)cc(Sc2nc3ccccc3s2)c2nonc12 | 75.9% (active)
O=[N+]([O-])c1ccc(N2CCN(c3ccc(O)cc3)CC2)c(Cl)c1 | 26.5%
CCc1ccccc1NC(=S)Nc1cc(OC)c(NC(=O)C(C)C)cc1OC | 22.3%
Cc1ccc(N2C(=O)CN=C2Nc2nc(C)cc(C)n2)cc1 | 31.7%
NC(=O)C1CC=CCC1C(=O)OCC(Cl)=C(Cl)Cl (configuration not stated) | 1.1%
Cc1nc2nc(SCC(=O)c3ccccc3)[nH]c2cc1Br | 13.3%

Structure (SMILES) | inhibition
O=C1[C@@H](c2ccccc2)[C@@H](c2ccccc2)N1c1cccnc1 | -26.4%
CCN(CC)c1ccc(S(=O)(=O)N2CCCCC2)cc1NC(=O)C1=COCCO1 | 5.2%
Cc1nc2ccccc2c(=O)n1-c1ccc(NS(=O)(=O)c2ccc(F)cc2F)cc1 | 5.4%
CCOC(=O)C1CCCN(C(=O)c2ccc(N(C)C)cc2)CC1 (configuration not stated) | 18.8%
Nn1cnnc1N/N=C/c1cc([N+](=O)[O-])c(Cl)cc1Cl | 51.7% (active)
CC(C)Cc1nnc(NC(=O)CCNC(=O)c2ccccc2Cl)s1 | 8.4%
CCOC(=O)C1CCCN(C(=O)c2ccc(C)c(S(=O)(=O)N3CCCCC3)c2)C1 (configuration not stated) | 4.6%
CC(C)(C)NC(=O)C(CCc1ccccc1)n1c(=O)c(-c2ccccc2)nc2ccccc21 (configuration not stated) | -332%
COc1ccc2c(c1)N(C)/C(=C1/SC(=S)N(NC(C)=O)C1=O)S2 | 1.5%
O=C(c1ccccc1)c1ccc(OC(=O)N2CCCC2)cc1 | 22.4%
Cn1c(C(=O)O)ccc1S(=O)(=O)N(Cc1ccccc1)Cc1ccccc1 | -7%
O=C(C/C(=N\NC(=O)c1ccccc1Br)C(F)(F)F)c1cccs1 | 25.6%
Cc1ccc(CNS(=O)(=O)CCNC(=O)c2ccccc2)cc1 | 5.7%
OC1CSc2nc3ccccc3n2C1 (configuration not stated) | 9.1%
O=C(CNCc1ccc(Cl)cc1)Nc1cccc(C(=O)O)c1 | 23%
COc1ccc(C(=O)NC(=S)N2CCNC(=O)C2CC(=O)OC(C)C)cc1 (configuration not stated) | -6.1%
CC(CCn1cccn1)NC(=O)CCc1nnc(CCc2ccccc2)o1 (configuration not stated) | 7.6%
CCCc1nc(SCC(=O)Nc2ccccc2OC)c2c(=O)n(C)c(=O)n(C)c2n1 | 10.5%
O=C1CC(c2ccccc2)=NN1c1ccc([N+](=O)[O-])cc1 | 71.2% (active)
CCOC(=O)CNC(=O)/C=C/c1c(Cl)cccc1Cl | 16.6%
COc1ccc(S(=O)(=O)/N=C2\C=C(NS(=O)(=O)c3ccccc3)C(=O)c3ccccc32)cc1 | 70% (active)
COc1ccc(S(=O)(=O)Nc2ccc3cn[nH]c3c2)cc1[N+](=O)[O-] | 45.4% (active)
